Earlier results on twelve compounds are cited in PubChem BioAssay AID977611.

About 3,900 (100%) of roughly 3,900 compounds were called active. Cut-off not given; nearly all actives show Kd up to about 4200 µM. So high a share suggests a set chosen from earlier hits. This is one part of the list. Positions of bridges follow the written chain, without caps; N, C: chain ends. Bridge positions count the residues as written; N and C are the ends. Non-standard residues stand in square brackets, D forms with d. Square brackets hold non-standard residues; d marks the D form. Residues, ends and D or L forms follow the SMILES beside them. Peptide text beside a SMILES is read from it. Orn(CH(NH2)2) = NC(N)NCCC[C@H](N)C(=O)O

A short description of the data set: PubChem AID 977611. To be noted: PDB protein-ligand complexes, literature Kd.

`O=C1O[C@H](CO)[C@@H](O[C@@H]2O[C@H](CO)[C@@H](O)[C@H](O)[C@@H]2O)[C@H](O)[C@@H]1O`: the Kd (protein: ABC transporter substrate-binding protein MnBP3, PDB entry 4pft) was 2.3 nM (active). Turning to `C[C@@H]1O[C@@H](O)[C@H](O)[C@H](O)[C@H]1O[C@H]1O[C@H](CO)[C@@H](O)[C@H](O[C@H]2O[C@H](C)[C@@H](O)C[C@H]2O)[C@@H]1O[C@H]1O[C@H](CO)[C@H](O)[C@H](O[C@@H]2O[C@@H](C)[C@H](O[C@H]3O[C@H](CO)[C@@H](O)[C@H](O[C@H]4O[C@H](C)[C@@H](O)C[C@H]4O)[C@@H]3O[C@H]3O[C@H](CO)[C@H](O)[C@H](O)[C@H]3O)[C@@H](O)[C@H]2O)[C@H]1O`, where the note is “protein: Bifunctional tail protein, PDB entry 3th0”, the Kd is 75800 nM (active). For `C[C@H]1O[C@H](O[C@H]2[C@H](O)[C@@H](O)[C@@H](O[C@H]3[C@H](O)[C@@H](O)[C@@H](O)O[C@@H]3CO)O[C@@H]2CO)[C@H](O)[C@@H](O)[C@@H]1N[C@H]1CC(CO)[C@@H](O)[C@H](O)[C@H]1O` (stereo partly drawn), the Kd (protein: Carbohydrate ABC transporter substrate-binding protein, CUT1 family (TC 3.A.1.1.-) EUR_01830, PDB entry 4uac) was 288 nM (active). In the case of `O=P(O)(O)OC[C@H]1OC(O[C@@H]2O[C@H](CO)[C@@H](O)[C@H](O)[C@H]2O)[C@H](O)[C@@H](O)[C@@H]1O` (stereo partly drawn), for the setting “protein: trehalose operon repressor, PDB entry 1BYK”, the Kd is 10000 nM (active). With `OC[C@H]1O[C@H](O[C@H]2[C@@H](O)[C@@H](CO)O[C@@H](O[C@H]3[C@H](O)[C@@H](O)[C@H](O)O[C@@H]3CO)[C@@H]2O)[C@H](O)[C@@H](O)[C@H]1O`, the Kd (protein: PA-I GALACTOPHILIC LECTIN, PDB entry 2vxj) is 68000 nM (active).

On to `OC[C@H]1CNC[C@@H](O[C@H]2O[C@H](CO)[C@@H](O)[C@H](O)[C@@H]2O)[C@@H]1O`, for which, where the note is “protein: GLYCOSYL HYDROLASE FAMILY 71 BxGH99, PDB entry 4v27”, the Kd was 217 nM (active). As to `CC(=O)N[C@@H](C)C(=O)N[C@@H](CC(C)C)C(=O)N[C@H]1CSSC[C@@H](C(=O)N[C@@H](CCC(N)=O)C(=O)N[C@@H](Cc2ccccc2)C(=O)N[C@H](C(=O)N[C@@H](CCC(=O)O)C(N)=O)C(C)C)NC(=O)[C@H](Cc2ccc(O)cc2)NC(=O)[C@H](Cc2c[nH]c3ccccc23)NC(=O)[C@H](CCCNC(N)N)NC(=O)[C@H](CC(=O)O)NC(=O)[C@H](C(C)C)NC(=O)[C@H](CCCNC(N)N)NC(=O)[C@@H]2CCCN2C(=O)[C@H](CC(=O)O)NC(=O)[C@H](CC(=O)O)NC1=O` (Ac-ALCDDP[Orn(CH(NH2)2)]VD[Orn(CH(NH2)2)]WYCQFVE-NH2; disulfide 3-13), where the note is “protein: des-gla factor viia (heavy chain), PDB entry 1dva”, the Kd was 8.5 nM (active). `CC(C)C[C@H]1NC(=O)[C@@H](Cc2c[nH]c3ccccc23)NC(=O)[C@@H](CCC(N)=O)NC(=O)[C@@H](Cc2c[nH]c3ccccc23)NC(=O)[C@@H](CCC(=O)O)NC(=O)[C@H]2CCCN2C(=O)[C@@H](Cc2ccc(O)cc2)NC(=O)[C@@H](CC(=O)O)NC(=O)[C@H](NC(=O)[C@@H](C)NC(=O)CNC(=O)[C@H](N)CCCCN)CSSC[C@H](C(=O)N[C@H](C)C(=O)N[C@H](C)C(=O)O)NC1=O`: the Kd was 2.5 nM (active) (protein: gp41 N-peptide, PDB entry 2r5b) and 0.07 nM (active) (protein: gp41 N-peptide, PDB entry 2r5d).

As for `C[C@@H]1NC(=O)[C@@H]2CSSC[C@H](NC(=O)CN)C(=O)N[C@@H](CSSC[C@@H](C(N)=O)NC(=O)[C@H](CCCNC(N)N)NC(=O)[C@H](Cc3c[nH]c4ccccc34)NC1=O)C(=O)N[C@@H](CO)C(=O)N[C@@H](CC(=O)O)C(=O)N1CCC[C@H]1C(=O)N[C@@H](CCCNC(N)N)C(=O)N2`, under “protein: A-AChBP, PDB entry 2byp”, the Kd is 0.88 nM (active). In the case of `CC[C@H](C)[C@H](NC(C)=O)C(=O)N[C@@H](CO)C(=O)N[C@@H]1C(=O)N[C@@H](CCCN=C(N)N)C(=O)N[C@H]2CCCCNC(=O)CC[C@@H](C(=O)O)NC(=O)[C@@H]3CCC(=O)OC[C@H](NC(=O)[C@@H]4CCCN4C(=O)[C@H](Cc4ccc(O)cc4)NC2=O)C(=O)N[C@@H](CC(=O)O[C@@H]1C)C(=O)N[C@@H](Cc1c[nH]c2ccccc12)C(=O)N3` (Ac-ISTRKYPSDWEE-OH; ester 3-9, 8-11; lactam 5-12), the Kd (protein: Bovine Cationic trypsin, PDB entry 4ktu) was 685 nM (active). Take `CC[C@H](C)[C@H](N)C(=O)N[C@H](C(=O)NCC(=O)NCC(=O)N[C@H]1CSSC[C@@H](C(=O)O)NC(=O)[C@H](CCC(=O)O)NC(=O)[C@H](CCC(=O)O)NC(=O)[C@H](CCCN=C(N)N)NC(=O)[C@H](CC(=O)O)NC(=O)[C@H](CCSC)NC(=O)[C@H](Cc2c[nH]c3ccccc23)NC(=O)[C@H](Cc2ccc(O)cc2)NC(=O)[C@@H]2CCCN2C1=O)[C@@H](C)CC` (H-IIGGCPYWMDREEC-OH; disulfide 5-14): under “protein: Hepatocyte growth factor HGF-Beta V495, PDB entry 4o3u”, the dissociation constant (Kd) is 400 nM (active). In the case of `CC(C)C[C@H](NC(=O)[C@@H]1CSSC[C@@H]2NC(=O)[C@H](CC(N)=O)NC(=O)[C@@H](N)CSSC[C@H](NC(=O)[C@H](CC(C)C)NC(=O)[C@H](Cc3ccccc3)NC(=O)[C@H]([C@@H](C)O)NC(=O)[C@H](CCC(=O)O)NC(=O)[C@@H]3CCCN3C(=O)[C@H](C)NC(=O)[C@H](CCCCN)NC2=O)C(=O)N[C@@H](Cc2ccc(O)cc2)C(=O)N[C@@H](Cc2c[nH]c3ccccc23)C(=O)N[C@@H](CCCNC(N)N)C(=O)N1)C(=O)N[C@@H](CCC(N)=O)C(=O)N[C@@H](Cc1c[nH]cn1)C(N)=O` (H-CNCKAPETFLCYW[Orn(CH(NH2)2)]CLQH-NH2; disulfide 1-11, 3-15), the Kd (protein: E3 ubiquitin-protein ligase Mdm2, PDB entry 3iux) is 25.1 nM (active).
